{
  "source": "PubChem BioAssay AID2778",
  "about": "(National Center for Advancing Translational Sciences (NCATS), 2010)",
  "target": "Menin (Homo sapiens) (UniProt O00255)",
  "sequence (O00255 whole entry, looked up)": "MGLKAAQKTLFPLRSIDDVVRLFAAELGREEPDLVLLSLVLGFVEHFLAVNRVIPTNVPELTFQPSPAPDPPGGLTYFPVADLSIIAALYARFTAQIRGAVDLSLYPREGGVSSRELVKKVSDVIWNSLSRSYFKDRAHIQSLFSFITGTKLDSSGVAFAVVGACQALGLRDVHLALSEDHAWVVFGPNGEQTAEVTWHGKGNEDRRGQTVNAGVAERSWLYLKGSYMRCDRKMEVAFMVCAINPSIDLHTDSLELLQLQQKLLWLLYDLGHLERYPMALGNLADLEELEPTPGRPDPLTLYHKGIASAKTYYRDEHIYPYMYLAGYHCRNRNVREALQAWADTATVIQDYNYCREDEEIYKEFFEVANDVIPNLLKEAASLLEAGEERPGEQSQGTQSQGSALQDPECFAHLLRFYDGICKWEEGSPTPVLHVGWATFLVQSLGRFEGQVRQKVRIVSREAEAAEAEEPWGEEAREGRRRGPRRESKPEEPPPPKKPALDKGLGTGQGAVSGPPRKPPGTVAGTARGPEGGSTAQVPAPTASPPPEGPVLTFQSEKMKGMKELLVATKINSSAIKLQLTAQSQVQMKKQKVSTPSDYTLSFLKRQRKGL",
  "test": "Confirmation of Inhibitors Targeting the Menin-MLL Interaction in MLL Related Leukemias: Confirmation in an HTRF (commercial TR-FRET) Assay using His-tagged menin and biotin-labeled MLL peptide; also: potency is read from the fitted curve at half-maximal effect",
  "in_short": "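HTRF: His6-menin (200 nM) and biotin-MLL-w.t. peptide (80 nM) preincubated 15 min, then compounds 1 hr at ambient, before Eu-cryptate anti-His (3.5 nM) and streptavidin-XL665 (10 nM) for 1 h; 50 mM Tris-HCl pH 7.5, 50 mM NaCl, 1 mM DTT, BSA.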",
  "note": "Records with an inconclusive call do not appear. Entries that show only a call come without a potency. Activity calls are given as the source filed them. Calls follow the shape of the dose curve; as a rule, active = well fitted inhibition curve with a large enough effect; inconclusive = small, poorly fitted or top-dose-only effect, or effect the other way; inactive = flat fitted curve, though single readings scatter. Positions of bridges follow the written chain, without caps; N, C: chain ends. Non-standard residues stand in square brackets, D forms with d. Residues, ends and D or L forms follow the SMILES beside them. ξ: configuration not given here. *: point of attachment. ξDab(CH2SO3H) = NC(CCNCS(=O)(=O)O)C(=O)O; Heptanoyl(6-Me) = CC(C)CCCCC(=O)*; Dab = NCC[CH](N)C(=O)O",
  "data": [
    {"smiles": "COCCNC(=O)C(OC(=O)c1nsc(Cl)c1Cl)C(C)C", "note": "(stereo unspecified)", "values": [
      {"measurement": "Potency", "result": "inactive"}
    ]},
    {"smiles": "CN(C)[C@H]1C(=O)C(C(=O)NCN2CCCC2)=C(O)[C@]2(O)C(=O)C3=C(O)c4c(O)cccc4[C@](C)(O)[C@H]3C[C@H]12", "values": [
      {"measurement": "Potency", "result": "70.7 µM (active)"}
    ]},
    {"smiles": "Cc1ccc(S(=O)(=O)c2cc(OC(=O)c3ccco3)ccc2OC(=O)c2ccco2)cc1", "values": [
      {"measurement": "Potency", "result": "inactive"}
    ]},
    {"smiles": "CCOc1ccccc1N(CC(=O)Nc1ccccc1C(=O)N1CCCC1)S(C)(=O)=O", "values": [
      {"measurement": "Potency", "result": "inactive"}
    ]},
    {"smiles": "CCCN(CCC)CCCNC(=O)c1cc2c(=O)[nH]c3ccccc3c2s1", "values": [
      {"measurement": "Potency", "result": "inactive"}
    ]},
    {"smiles": "O=C(CCN1CCN(c2ccc([N+](=O)[O-])cc2)CC1)c1ccc(Cl)cc1", "values": [
      {"measurement": "Potency", "result": "inactive"}
    ]},
    {"smiles": "COc1ccc2[nH]c3c(C)c4ccncc4c(C)c3c2c1", "values": [
      {"measurement": "Potency", "result": "89.1 µM (active)"}
    ]},
    {"smiles": "O=C(CSc1ccc(Cl)cc1)Nc1ccc(NC(=O)c2ccco2)cc1", "values": [
      {"measurement": "Potency", "result": "inactive"}
    ]},
    {"smiles": "Nc1cccc2c1C(=O)N(C(=O)c1ccco1)C2=O", "values": [
      {"measurement": "Potency", "result": "inactive"}
    ]},
    {"smiles": "CCOC(=O)N1CCN(C(=O)c2oc3ccc(S(=O)(=O)N(CC)CC)cc3c2C)CC1", "values": [
      {"measurement": "Potency", "result": "inactive"}
    ]},
    {"smiles": "CCN1C(=O)[C@@H]2C(C(=O)c3cnccn3)=NN[C@@H]2C1=O", "values": [
      {"measurement": "Potency", "result": "inactive"}
    ]},
    {"smiles": "O=C(c1cc(F)c(F)cc1Cl)N1CCN(c2ncccn2)CC1", "values": [
      {"measurement": "Potency", "result": "inactive"}
    ]},
    {"smiles": "O=C(CSc1nnc(-c2c[nH]c3ccccc23)o1)N1c2ccccc2CCc2ccccc21", "values": [
      {"measurement": "Potency", "result": "inactive"}
    ]},
    {"smiles": "CCCn1c(C2CCCN2c2nc(C)cs2)nc2cc(Cl)c(Cl)cc21", "note": "(stereo unspecified)", "values": [
      {"measurement": "Potency", "result": "inactive"}
    ]},
    {"smiles": "COC(=O)c1cc(CNC(=O)CCCSc2ccccc2)ccc1OC", "values": [
      {"measurement": "Potency", "result": "inactive"}
    ]},
    {"smiles": "CCC(C)C1NC(=O)C(CCNCS(=O)(=O)O)NC(=O)C(NC(=O)C(CCNCS(=O)(=O)O)NC(=O)C(NC(=O)C(CCNCS(=O)(=O)O)NC(=O)CCCCC(C)C)C(C)O)CCNC(=O)C(C(C)O)NC(=O)C(CCNCS(=O)(=O)O)NC(=O)C(CCNCS(=O)(=O)O)NC(=O)C(C(C)CC)NC1=O", "note": "(stereo unspecified) ({Heptanoyl(6-Me)}-[ξDab(CH2SO3H)]T[ξDab(CH2SO3H)][Dab][ξDab(CH2SO3H)]II[ξDab(CH2SO3H)][ξDab(CH2SO3H)]T; lactam 4-C; configuration not given here)", "values": [
      {"measurement": "Potency", "result": "inactive"}
    ]},
    {"smiles": "Cc1ccc(C#CC(C)(O)C(C)(C)C)cn1", "note": "(stereo unspecified)", "values": [
      {"measurement": "Potency", "result": "inactive"}
    ]},
    {"smiles": "O=C(/C=C/c1ccccc1)NC(NC(=S)Nc1cc(Cl)ccc1Cl)C(Cl)(Cl)Cl", "note": "(stereo unspecified)", "values": [
      {"measurement": "Potency", "result": "inactive"}
    ]},
    {"smiles": "Cn1ncc2c(N3CCCCC3)nc(NCCCO)nc21", "values": [
      {"measurement": "Potency", "result": "inactive"}
    ]},
    {"smiles": "Cc1ccc(Nc2nc(N)[nH]c(=O)c2N=O)cc1", "values": [
      {"measurement": "Potency", "result": "inactive"}
    ]},
    {"smiles": "Cc1nc(N2CCN(C)CC2)c2c3c(sc2n1)CCCC3", "values": [
      {"measurement": "Potency", "result": "inactive"}
    ]},
    {"smiles": "COc1cc(OC)cc(C(=O)N/N=C/c2ccc(OC)c(COc3ccc4ccccc4c3)c2)c1", "values": [
      {"measurement": "Potency", "result": "inactive"}
    ]},
    {"smiles": "COc1ccc(-c2cc(-c3ccc(C)cc3)n[nH]2)c(O)c1", "values": [
      {"measurement": "Potency", "result": "inactive"}
    ]},
    {"smiles": "Cc1ccccc1-c1cncnc1NC1CCNCC1", "values": [
      {"measurement": "Potency", "result": "inactive"}
    ]},
    {"smiles": "O=S(=O)(c1ccc(-c2csc(Nc3ccc(Br)cc3)n2)cc1)N1CCCC1", "values": [
      {"measurement": "Potency", "result": "inactive"}
    ]},
    {"smiles": "CCc1nnc(NC(=O)C2(C)COC(c3ccc(OC)cc3)OC2)s1", "note": "(stereo unspecified)", "values": [
      {"measurement": "Potency", "result": "inactive"}
    ]},
    {"smiles": "c1ccc2c(c1)nc(N1CCOCC1)c1c3ccccc3[nH]c21", "values": [
      {"measurement": "Potency", "result": "inactive"}
    ]},
    {"smiles": "COc1ccc(C2=C(CN(C)C)C(c3ccccc3)c3ccccc3O2)cc1", "note": "(stereo unspecified)", "values": [
      {"measurement": "Potency", "result": "inactive"}
    ]},
    {"smiles": "COc1cc(NC(=O)c2cccnc2)c(OC)cc1NC(=O)c1ccc(Br)cc1", "values": [
      {"measurement": "Potency", "result": "inactive"}
    ]},
    {"smiles": "O=C(NCC1CCCO1)c1ccc(OC2CCN(C(=O)C3CC3)CC2)cc1", "note": "(stereo unspecified)", "values": [
      {"measurement": "Potency", "result": "inactive"}
    ]},
    {"smiles": "Cc1cc2cc(C(c3nnnn3CC3CCCO3)N3CCCc4ccccc43)c(=O)[nH]c2cc1C", "note": "(stereo unspecified)", "values": [
      {"measurement": "Potency", "result": "inactive"}
    ]},
    {"smiles": "O=C(CCn1nc(-c2ccccc2)ccc1=O)N1CCN(c2ccccn2)CC1", "values": [
      {"measurement": "Potency", "result": "inactive"}
    ]},
    {"smiles": "CCOC(=O)C1CCN(CC(O)COCc2ccccc2)CC1", "note": "(stereo unspecified)", "values": [
      {"measurement": "Potency", "result": "inactive"}
    ]},
    {"smiles": "CCCCC(=O)NC(=S)Nc1nnn(CCC)n1", "values": [
      {"measurement": "Potency", "result": "inactive"}
    ]},
    {"smiles": "O=C1C(Cl)=C(NC(=O)c2ccccc2)C(=O)C(Cl)=C1NC(=O)c1ccccc1", "values": [
      {"measurement": "Potency", "result": "inactive"}
    ]},
    {"smiles": "CCOc1ccc(NC(=O)c2cccc(OC(=S)N3CCC(C)CC3)c2)cc1", "values": [
      {"measurement": "Potency", "result": "inactive"}
    ]}
  ]
}
